Bioassay records (PubChem)
C diff HTS = C. difficile growth inhibitors, primary screen, HTS; Clostridium difficile clinical isolate growth, OD600, 24 h; stronger effect = lower value; growth activity, negative = inhibition, % at 16 µg/mL (by protocol); hit rate 0.25% among 86,000;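 active means mean growth activity at or below -80% and every replicate also at or below -80%; inconclusive means mean at or below -80% but some replicate above -80%; inactive means mean growth activity above -80%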
Pf Dd2 growth = P. falciparum Dd2 growth inhibitors, primary screen, SYBR Green fluorescence, single dose replicates; 72 h; stronger effect = lower value; activity change, % at 10 µM; hit rate 2.3% among 94,000; AID 1159554, 2015; in the data active means activity change below about -80%; inconclusive means no clear call, values can overlap the other calls
T cruzi growth-1 = T. cruzi intracellular proliferation inhibitors, primary screen, cell-based, beta-gal Tulahuen parasites, NIH3T3 host, luminescence. T. cruzi beta-gal in NIH3T3, GalScreen luminescence, 90 h. inhibition, % at 8.34 µM. hit rate 5.9% among 77,000;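 active means mean inhibition above about 93%, with at least 55% of replicates each passing it, limit read from the data, passing the limit was not always enough; inconclusive means only one of those two conditions holds; inactive means neither condition holds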
T cruzi growth-2 = T. cruzi intracellular proliferation inhibitors, confirmation, cell-based, NIH3T3 host, beta-gal parasite, luminescence, cherry-pick; shares compounds with T cruzi growth-1; inhibition, % at 8.35 µM; T. cruzi beta-gal in NIH3T3, GalScreen luminescence, 90 h; hit rate 72% among 5,600;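 active means mean replicate inhibition above about 95% and at least 55% of replicates individually reaching it, limit read from the data; inconclusive means only one of the two criteria is met; inactive means neither criterion is met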
T cruzi growth-3 = inhibitors of intracellular T. cruzi replication, confirmation, NIH3T3 host cells, beta-gal parasites, cherry-pick, set 2; shares compounds with T cruzi growth-1; T. cruzi beta-gal in NIH3T3, GalScreen luminescence, 90 h; inhibition, % at 2.09 µM; hit rate 21% among 5,600; AID 651740, 2012;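 active means mean inhibition above about 95%, with at least 55% of replicates also reaching it, limit read from the data; inconclusive means meets just one of the two conditions; inactive means meets neither condition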
NIH3T3 tox = cytotoxicity in mouse NIH/3T3 fibroblasts, confirmation, cytotoxicity control for T. cruzi proliferation inhibitor project, cell-based, cherry-pick, single point; shares compounds with T cruzi growth-1; NIH/3T3 viability, CellTiter-Glo ATP luminescence, 90 h; hit rate 14% among 5,600; cytotoxicity (signal decrease), % at 8.35 µM;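 active means mean signal decrease across replicates above about 35% based on untreated-well scatter, with enough replicates individually passing, limit read from the data; inconclusive means no rule stated though some were filed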
NIH3T3 tox 2 = NIH/3T3 fibroblast cytotoxicity, confirmation, cytotoxicity control, cell-based, cherry-pick, single point, set 2; shares compounds with T cruzi growth-1; NIH/3T3 viability, CellTiter-Glo ATP luminescence, 90 h; inhibition, % at 24.9 µM; hit rate 56% among 5,600;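 active means mean loss of cell viability signal at or above a set limit, and enough replicates individually reaching it; inconclusive means meets only the mean limit or only the replicate share; inactive means meets neither condition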
Large screens that a line does not name were inactive (follow-up assays come after a bar, where shown); ! = not active in a repeat. Compounds with a hit are over-represented: about 6.8% of the library has one in this group of screens.

COc1ccc(S(=O)(=O)Nc2ccc3c(c2)C(=O)N([C@@H](C)CO)C[C@H](C)[C@H](CN(C)Cc2ccc4c(c2)OCO4)OCCCC[C@@H](C)O3)cc1	none
Cc1ccc(S(=O)(=O)Nc2ccc3c(c2)C(=O)N([C@H](C)CO)C[C@H](C)[C@@H](CN(C)Cc2ccc4c(c2)OCO4)OCCCC[C@H](C)O3)cc1	T cruzi growth-1 102 | T cruzi growth-2 108 | T cruzi growth-3 inactive | NIH3T3 tox inactive | NIH3T3 tox 2 84
Cc1ccc(S(=O)(=O)Nc2ccc3c(c2)C(=O)N([C@@H](C)CO)C[C@@H](C)[C@H](CN(C)Cc2ccc4c(c2)OCO4)OCCCC[C@H](C)O3)cc1	none
C[C@@H]1CN([C@@H](C)CO)S(=O)(=O)c2ccc(C#CCN(C)C)cc2O[C@@H]1CN(C)Cc1ccc2c(c1)OCO2	none
C[C@@H]1CCCCO[C@H](CN(C)CC2CCCCC2)[C@@H](C)CN([C@H](C)CO)C(=O)c2cc(NS(=O)(=O)c3cccs3)ccc2O1	none
C[C@@H]1CN([C@@H](C)CO)C(=O)c2cc(NC(=O)Nc3ccc(C(F)(F)F)cc3)ccc2O[C@@H](C)CCCCO[C@H]1CN(C)Cc1ccc(C(F)(F)F)cc1	T cruzi growth-1 inconclusive | T cruzi growth-2 inactive | T cruzi growth-3 inactive | NIH3T3 tox inactive | NIH3T3 tox 2 inactive
C[C@H](CO)N1C[C@H](C)[C@H](CN(C)C(=O)Cc2ccncc2)Oc2cc(C#Cc3ccccc3F)ccc2S1(=O)=O	none (no result: T cruzi growth-1)
COc1ccc(S(=O)(=O)Nc2cccc3c2O[C@@H](CN(C)CC2CC2)[C@H](C)CN([C@H](C)CO)C3=O)cc1	none
C[C@H]1CN([C@@H](C)CO)S(=O)(=O)c2ccc(C#CCN(C)C)cc2O[C@@H]1CN(C)Cc1ccc2c(c1)OCO2	T cruzi growth-1 107 | T cruzi growth-2 107 | T cruzi growth-3 inactive | NIH3T3 tox inactive | NIH3T3 tox 2 106
C[C@@H]1CN([C@@H](C)CO)C(=O)c2c(c3ccccc3n2C)-c2ccccc2CO[C@H]1CN(C)C(=O)Nc1ccc2c(c1)OCO2	Pf Dd2 growth -82.4, T cruzi growth-1 105.4 | T cruzi growth-2 inactive | T cruzi growth-3 inactive | NIH3T3 tox inactive | NIH3T3 tox 2 inactive
CC(C)CC#Cc1ccc2c(c1)O[C@@H](CN(C)C(=O)C1CCC1)[C@@H](C)CN([C@H](C)CO)S2(=O)=O	none
CC=Cc1ccc2n(c1=O)C[C@H]1[C@H](CO)[C@@H](C(=O)NCCCN(C)C)[C@@H]2N1C(=O)c1ccccc1F (mixture of isomers)	T cruzi growth-1 active (no result: Pf Dd2 growth) | T cruzi growth-2 inconclusive | T cruzi growth-3 inactive | NIH3T3 tox inactive | NIH3T3 tox 2 inactive
C[C@H](CO)N1C[C@H](C)[C@@H](CN(C)CC2CC2)Oc2c(NC(=O)C3CCOCC3)cccc2C1=O	none
COc1ccc2c3c([nH]c2c1)[C@@H](CO)N(Cc1ccccc1F)CC31CN(CC2CC2)C1	none (no result: T cruzi growth-1)
C[C@@H]1CCCCO[C@H](CN(C)S(=O)(=O)c2ccccc2)[C@@H](C)CN([C@H](C)CO)C(=O)c2cc(NC(=O)C3CCCCC3)ccc2O1	none
CC(C)CC#Cc1ccc2c(c1)O[C@H](CN(C)C(=O)NC1CCCC1)[C@H](C)CN([C@@H](C)CO)S2(=O)=O	T cruzi growth-1 120 | T cruzi growth-2 110 | T cruzi growth-3 inactive | NIH3T3 tox inactive | NIH3T3 tox 2 81
COc1ccc(NC(=O)Nc2cccc3c2O[C@H](CN(C)Cc2ccc(C(=O)O)cc2)[C@H](C)CN([C@@H](C)CO)C3=O)cc1	none
C[C@@H]1CCCCO[C@@H](CN(C)C(=O)Nc2ccc(F)cc2)[C@H](C)CN([C@H](C)CO)C(=O)c2cc(NC(=O)c3ccccc3)ccc2O1	none
COc1ccc(NC(=O)Nc2ccc3c(c2)C(=O)N([C@@H](C)CO)C[C@@H](C)[C@H](CN(C)C(=O)Cc2ccccc2)OCCCC[C@H](C)O3)cc1	none
CCc1cnc(N2[C@H](C#N)[C@H](c3ccc(C#CCC4CCCC4)cc3)[C@@H]2CO)s1	T cruzi growth-1 98 | T cruzi growth-2 inactive | T cruzi growth-3 114 | NIH3T3 tox inactive | NIH3T3 tox 2 inconclusive
O=C(CN1CCOCC1)N1CCCCN2[C@@H](CO)[C@H](c3ccc(C#Cc4ccccc4F)cc3)[C@@H]2C1	T cruzi growth-1 107 | T cruzi growth-2 112 | T cruzi growth-3 inactive | NIH3T3 tox 42 | NIH3T3 tox 2 102
O=C(C[C@@H]1CC[C@@H]2[C@H](COC[C@@H](O)CN2Cc2nccs2)O1)NCc1ccccc1Cl	none
C[C@@H]1CN([C@@H](C)CO)C(=O)c2cc(NC(=O)c3ccccc3)ccc2O[C@@H](C)CCCCO[C@@H]1CN(C)Cc1ccc2c(c1)OCO2	none (no result: T cruzi growth-1)
CN(C)C(=O)C[C@@H]1C[C@@H]2c3cc(NS(=O)(=O)c4ccc(F)cc4)ccc3O[C@@H]2[C@@H](CO)O1	none
C[C@@H]1CN([C@@H](C)CO)C(=O)c2cc(C#Cc3cccc(F)c3)cnc2O[C@H]1CN(C)C(=O)C1CCCCC1	T cruzi growth-1 117.1! | T cruzi growth-2 104.5 | T cruzi growth-3 inactive | NIH3T3 tox inactive | NIH3T3 tox 2 92.0
CCC(=O)N1CCC2(CC1)CN(S(C)(=O)=O)[C@H](CO)c1[nH]c3cc(OC)ccc3c12	none (no result: C diff HTS, T cruzi growth-1)
COc1ccc(S(=O)(=O)Nc2ccc3c(c2)C(=O)N([C@H](C)CO)C[C@@H](C)[C@H](CN(C)S(=O)(=O)c2ccc(OC)cc2)OCCCC[C@H](C)O3)cc1	T cruzi growth-1 100 | T cruzi growth-2 107 | T cruzi growth-3 inactive | NIH3T3 tox inactive | NIH3T3 tox 2 inactive
O=C(c1ccc2c(c1)OCO2)N1CC[C@H]2[C@H](CO)Nc3ccc(-c4ccc(F)cc4)cc3[C@H]21	none
N#C[C@H]1[C@@H](c2ccc(C3=CCCCC3)cc2)[C@@H](CO)N1S(=O)(=O)c1cccc(F)c1	T cruzi growth-1 105 | T cruzi growth-2 101 | T cruzi growth-3 inactive | NIH3T3 tox 45 | NIH3T3 tox 2 65
COc1ccc(S(=O)(=O)N(C)C[C@@H]2OCCCC[C@@H](C)Oc3ccc(NC(=O)C4CCCCC4)cc3C(=O)N([C@@H](C)CO)C[C@H]2C)cc1	T cruzi growth-1 106 | T cruzi growth-2 107 | T cruzi growth-3 inactive | NIH3T3 tox inactive | NIH3T3 tox 2 inactive
Cc1ccc(-c2cnc3c(c2)C(=O)N([C@H](C)CO)C[C@H](C)[C@@H](CN(C)Cc2ccccc2F)O3)cc1	T cruzi growth-1 109! | T cruzi growth-2 108 | T cruzi growth-3 inactive | NIH3T3 tox inactive | NIH3T3 tox 2 69
CCCC#Cc1cnc2c(c1)C(=O)N([C@@H](C)CO)C[C@H](C)[C@@H](CN(C)Cc1ccc3c(c1)OCO3)O2	none (no result: T cruzi growth-1)
CN(C)CCCNC(=O)C[C@H]1CC[C@@H]2[C@H](COC[C@H](O)CN2CC2CCCC2)O1	T cruzi growth-1 inconclusive (no result: Pf Dd2 growth) | T cruzi growth-2 inactive | T cruzi growth-3 inactive | NIH3T3 tox inactive | NIH3T3 tox 2 inactive
CN(C)C(=O)c1cccc(-c2ccc([C@@H]3[C@@H](CO)N4CCCCN(C(=O)C5CCC5)C[C@@H]34)cc2)c1	none
